Experimental data from PubChem BioAssay.

These molecules were tested against Alpha-2C adrenergic receptor (Homo sapiens) (UniProt P18825) (assay: modulators of alpha2C/GIRK thallium flux, primary screen, cell-based, HEK293 alpha2C/GIRK1/2 (AID 624;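 also: slope of fluorescence ratio to pre-addition baseline per second over 15 to 24 s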)). Conditions: thallium flux BTC fluorescence, at 10 µM, actives lie on both sides;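 active = fluorescence slope after compound addition differing from the mean of all screened samples at 99.7% confidence, in either direction; inactive = the rest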.
Alpha-2C adrenergic receptor (Homo sapiens), sequence (P18825 whole entry, looked up): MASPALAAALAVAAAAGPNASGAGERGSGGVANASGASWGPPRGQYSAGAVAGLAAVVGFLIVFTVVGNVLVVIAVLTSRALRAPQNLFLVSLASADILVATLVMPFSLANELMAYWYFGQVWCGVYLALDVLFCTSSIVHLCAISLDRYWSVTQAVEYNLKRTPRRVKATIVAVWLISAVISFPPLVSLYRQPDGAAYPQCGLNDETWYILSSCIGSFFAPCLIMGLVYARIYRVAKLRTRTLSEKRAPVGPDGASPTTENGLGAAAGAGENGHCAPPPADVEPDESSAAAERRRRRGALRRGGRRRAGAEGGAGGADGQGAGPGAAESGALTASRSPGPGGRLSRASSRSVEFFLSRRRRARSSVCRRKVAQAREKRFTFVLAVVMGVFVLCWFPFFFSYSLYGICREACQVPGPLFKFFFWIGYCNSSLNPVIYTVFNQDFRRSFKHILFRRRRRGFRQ

slope, inactive:
CCN1CCCC1Cn1cnc2c([nH]c3ccc(C)cc32)c1=O (stereo not given) 0.00693
CCOC(=O)CSc1nc(N)c(C#N)c(-c2ccc(OC)cc2)c1C#N 0.00551
CCOC(=O)CC1=C(C(=O)OCC)C(c2cc(OC)c(OC)cc2OC)C(C#N)=C(N)O1 (stereo not given) 0.00515
CCCOc1ccc(/C(O)=C2/C(=O)C(=O)N(CCN(C)C)C2c2ccncc2)cc1 (stereo not given) 0.00564
CN=C1c2c(-c3ccccc3)c3cc(OC)ccc3n2CCN1C 0.00488
COCCOC(=O)C1=C(C)NC(SCC(=O)NC(C)(C)C)=C(C#N)C1c1ccco1 (stereo not given) 0.00427
c1ccc(-c2nnc3n2N=C(c2ccc4c(c2)OCO4)CS3)nc1 0.00609
C=COC(=O)CSc1nc(-c2cccs2)ccc1C#N 0.0065
Cn1c(=O)oc2cc(C(=O)c3ccccc3)ccc21 0.00473
CCOc1nc(SCCOc2ccc(C)cc2)nc(N(C)C)n1 0.0074
Cc1ccc(CC2CC(=O)N(c3ccc4c(c3)OCCO4)C2=O)cc1 (stereo not given) 0.00446
COC(=O)Cn1cc(C(=O)OC)cc(Br)c1=O 0.00509
CCN(CC)CCNC(=O)c1c(C)oc2cc(Br)c(OC)cc12 0.0063
N=c1c2c(-c3ccccc3)c(-c3ccccc3)n(Cc3ccccc3)c2ncn1CCCn1ccnc1 0.00345
Cc1cc(C)nc(N(C#N)S(=O)(=O)c2ccccc2Cl)n1 0.0071
